PABP FP inh: blocks human PABP binding to poly(A) RNA; inhibition, % at 35 µM; P11940; fluorescence polarization; 290,000 compounds, 1% hits;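 note: calls also rest on retests at 20 µM and on dose response follow-up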
Efflux pump inh: inhibitors of Candida antifungal efflux pumps expressed in yeast. AID 485275. 330,000 compounds, 0.44% hits. S. cerevisiae Candida pump triplex, Nile Red efflux. inhibition, % at 10 µM;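 active = plate passing quality check with inhibition over a set limit, or well fluorescence over plate mean plus 4 SD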;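 note: Nile Red retained in pooled yeast measured as flow cytometry median fluorescence; 0% = buffer negative control and 100% = Enniatin B positive control; higher means more Nile Red kept so more efflux inhibition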
ALR inh: inhibitors of human sulfhydryl oxidase ALR; purified ALR, DTT oxidation, H2O2 HRP-luminol luminescence; inhibition, % (no concentration beside the values); 290,000 compounds, 3.8% hits;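 active = mean replicate inhibition above about 79%, with every replicate also reaching it, limit read from the data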
Target sequence (P55789 whole entry, looked up): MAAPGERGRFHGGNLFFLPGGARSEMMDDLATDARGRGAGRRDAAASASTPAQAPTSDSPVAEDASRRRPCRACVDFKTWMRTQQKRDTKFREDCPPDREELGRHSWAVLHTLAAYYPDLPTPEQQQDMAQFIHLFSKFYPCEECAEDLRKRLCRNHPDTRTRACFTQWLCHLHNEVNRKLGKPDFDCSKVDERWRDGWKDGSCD
eIF4H inh: inhibitors of RNA binding by human eIF4H; Q15056; eIF4H fluorescence polarization binding assay; inhibition, % at 35 µM; 290,000 compounds, 0.94% hits;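 note: calls also rest on retests at 20 µM and on dose response follow-up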
UBC9 SUMO inh: SUMOylation inhibition; inhibition, % at 35 µM; HTRF SUMOylation assay, SAE1/SAE2 + UBC9, in vitro; 290,000 compounds, 0.36% hits; P63279; in the data active = inhibition above about 50%, passing the limit was not always enough
Target sequence (P63279 whole entry, looked up): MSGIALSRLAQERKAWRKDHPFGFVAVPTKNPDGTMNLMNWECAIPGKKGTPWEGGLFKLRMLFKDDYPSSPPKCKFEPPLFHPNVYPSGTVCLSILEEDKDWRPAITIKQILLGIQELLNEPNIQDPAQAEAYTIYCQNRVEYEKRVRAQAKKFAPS
MLLE-PAM2 inh: inhibitors of microRNA-mediated deadenylation, human PABP1 MLLE binding | 360,000 compounds, 0.36% hits | GST-MLLE / FITC-PAM2 fluorescence polarization | inhibition, % at 20 µM | AID 588489; in the data active = inhibition above about 35%, passing the limit was not always enough;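 note: plate controls were DMSO wells with GST-MLLE for no effect and wells lacking GST-MLLE protein for full effect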
Numbers without * were called inactive. An excerpt weighted towards active compounds, which were near 4.7% of everything screened. Unless noted, the rule behind the calls is not given here.

`COc1ccc(Nc2ccc(OC)cc2)cc1` gave PABP FP inh 10, Efflux pump inh 0, ALR inh 99*, eIF4H inh 12, UBC9 SUMO inh 56* and MLLE-PAM2 inh 22.
COc1ccc(C(O)c2ncc(-c3ccccc3)[nH]2)c(OC)c1 (configuration not stated) was read as MLLE-PAM2 inh -13.
`Cc1ccc(COC(=O)CN2C(=O)NC3(CCCCC3C)C2=O)cc1` (configuration not stated) gave MLLE-PAM2 inh -8.
For COc1cccc(NC(=O)CSc2nn3c(=O)c(C)nnc3s2)c1 the results were PABP FP inh 14, Efflux pump inh 0, ALR inh 99*, eIF4H inh 2, UBC9 SUMO inh 7 and MLLE-PAM2 inh 35.
S=C(NCCc1ccccc1)N1CCc2ccccc2C1 was read as PABP FP inh -8, Efflux pump inh 0, ALR inh -5, eIF4H inh 5, UBC9 SUMO inh -22 and MLLE-PAM2 inh -144.
COc1cc(/C=C(\CC(=O)O)c2nc3ccccc3s2)cc(OC)c1O was read as PABP FP inh -4, Efflux pump inh 0, ALR inh 100*, eIF4H inh -4, UBC9 SUMO inh 28 and MLLE-PAM2 inh -8.
Cc1cccc(NC(=O)CCOc2ccccc2)c1 was read as PABP FP inh 2, Efflux pump inh -1, ALR inh 98*, eIF4H inh 4, UBC9 SUMO inh 1 and MLLE-PAM2 inh 4.
COc1ccc(C)cc1NC(=O)C(NC(=O)c1cc(OC)c(OC)c(OC)c1)C(C)C (configuration not stated) was read as PABP FP inh 1.6*, Efflux pump inh 0, ALR inh -4, eIF4H inh 91*, UBC9 SUMO inh 12 and MLLE-PAM2 inh -8.
`CCn1c(NC(=O)c2ccc(C)cc2)c2ccccc2nc1=O` gave PABP FP inh -6, Efflux pump inh 0, ALR inh 95*, eIF4H inh -2, UBC9 SUMO inh 0 and MLLE-PAM2 inh -2.
For CN1/C(=C/C(=O)c2nc(S(C)(=O)=O)ncc2Cl)C(C)(C)c2ccccc21 the results were PABP FP inh -11, Efflux pump inh 0, ALR inh 98*, eIF4H inh -6, UBC9 SUMO inh -6 and MLLE-PAM2 inh 12.
For CCCCc1ccc(NC(=O)CSc2nc(=O)n(CCN3CCOCC3)c3c2CCC3)cc1 the results were Efflux pump inh 1, ALR inh 99* and MLLE-PAM2 inh -5.
`COC(=O)c1ccc(CC(=O)c2c(C)cc(O)cc2O)o1` gave PABP FP inh 51*, Efflux pump inh 0, eIF4H inh 80*, UBC9 SUMO inh 31 and MLLE-PAM2 inh 1.
Screening O=C(O)CCc1cc(I)c(Oc2ccc(O)c(I)c2)c(I)c1 returned PABP FP inh 50*, eIF4H inh 65* and UBC9 SUMO inh 39.
Screening Cc1cc(Br)ccc1NC(=O)CN(C)C(=O)C1CCN(C(=O)c2ccc(Cl)cc2)CC1 returned MLLE-PAM2 inh 2.
`COCCCNC(=O)CC1C[C@H](C(=O)N2CCOCC2)[C@@]2(C)c3[nH]c4ccc(OC)cc4c3CCN2C1=O` (some centres not stated) gave Efflux pump inh 0 and MLLE-PAM2 inh -2.
`CC[C@]1(C(=O)OC)[C@H]2C(=O)N(Cc3ccccc3)C(=O)[C@H]2[C@H]2CN=C(SCC(=O)c3ccccc3)N21` gave Efflux pump inh 0 and MLLE-PAM2 inh 38*.
`CCOc1cc(CNc2ccc3c(c2)CCC3)ccc1O` gave PABP FP inh 20, Efflux pump inh 0, ALR inh -11, eIF4H inh 7, UBC9 SUMO inh 20 and MLLE-PAM2 inh -14.
For C[C@@H]1C[C@H]2[C@@H]3C[C@H](F)C4=CC(=O)C=C[C@]4(C)[C@@]3(Cl)[C@@H](O)C[C@]2(C)[C@H]1C(=O)COC(=O)C(C)(C)C the results were Efflux pump inh 0, ALR inh -1 and MLLE-PAM2 inh -10.
